# A selection: hits, their analogues and other compounds. The true share with any hit is near 5.9%.
# PRMT1 inh = PRMT1 methyltransferase inhibitors, primary screen, biochemical, fluorescence polarization; Protein arginine N-methyltransferase 1 (Homo sapiens), Q99873; recombinant PRMT1, activity-based probe fluorescence polarization; inhibition, % at 2.79 µM; 1.3% of 370,000 active;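 active = inhibition above about 21% made by adding two undisclosed values, limit read from the data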
# ALR inh = inhibitors of human ALR sulfhydryl oxidase, primary screen, biochemical, H2O2 detection, HRP-luminol luminescence, single point. FAD-linked sulfhydryl oxidase ALR (Homo sapiens), P55789. inhibition, % (no concentration beside the values). 3.8% of 290,000 active. AID 485317, 2010. purified ALR, DTT oxidation;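 active = mean replicate inhibition above about 79%, with every replicate also reaching it, limit read from the data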
# LANA-H2B inh = blockers of LANA interaction with H2A/H2B – biochemical, FP readout, HTS, primary screen. Protein LANA1 (Human herpesvirus 8 type P (isolate GK18)), Q9QR71. cell-free LANA-H2A/H2B peptide, fluorescence polarization. inhibition, % (concentration not given with the values). 0.6% of 320,000 active. AID 2629, 2010; in the data active = inhibition mostly above about 10%, no sharp cut-off; inactive = mostly below about 6.7%
# rCAG binder = binders of r(CAG) RNA repeats, primary screen, biochemical, fluorescence; r(CAG) RNA repeat, TO-PRO-1 dye displacement fluorescence; inhibition, % at 3 µM; 1.3% of 370,000 active; AID 651821, 2012;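 active = inhibition above the plate cutoff, the mean of all test compounds on that plate plus 3 SD, cut at about 35% in these data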;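 note: 0% = DMSO alone and 100% = 100 µM mitoxantrone as full dye displacement; higher means more dye released from RNA so lower well fluorescence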
# Rtt109 HAT inh = inhibitors of C. albicans Rtt109/Vps75 HAT, primary screen, biochemical, ThioGlo CoA-SH fluorescence, plate reader. Histone acetyltransferase RTT109 (Candida albicans (strain SC5314 / ATCC MYA-2876)), …. inhibition, % at 34.9 µM. AID 540336, 2011. purified Rtt109/Vps75, 4 h. 0.16% of 330,000 active;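 active = inhibition of at least 50% in every replicate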
# Target sequence (Q5AAJ8 whole entry, looked up): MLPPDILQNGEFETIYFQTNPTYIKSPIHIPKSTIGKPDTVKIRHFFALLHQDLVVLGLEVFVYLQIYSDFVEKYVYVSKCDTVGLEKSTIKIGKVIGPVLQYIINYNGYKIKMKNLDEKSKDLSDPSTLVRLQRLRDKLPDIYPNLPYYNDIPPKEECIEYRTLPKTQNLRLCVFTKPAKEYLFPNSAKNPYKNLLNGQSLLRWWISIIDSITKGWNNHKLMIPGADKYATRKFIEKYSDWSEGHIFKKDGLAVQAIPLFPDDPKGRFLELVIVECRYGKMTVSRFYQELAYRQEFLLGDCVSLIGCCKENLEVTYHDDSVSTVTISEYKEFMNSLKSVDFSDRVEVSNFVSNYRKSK
# ABHD5-PLIN5 inh = ABHD5-PLIN5 interaction inhibitors, primary screen, cell lysate, split luciferase complementation, luminescence. Perilipin-5 (Homo sapiens) + 1-acylglycerol-3-phosphate O-acyltransferase ABHD5 (Homo …. Split G. princeps luciferase complementation, 4 h. inhibition, % at 4 µM. 0.78% of 360,000 active;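 active = inhibition above the mean inhibition across every tested compound plus 3 SD, cut at about 22% in these data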;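 note: 0% = DMSO only wells and the 100% control is not disclosed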
# ABHD5-PLIN5 conf = ABHD5-PLIN5 interaction inhibitors, confirmation, biochemical, luminescence; shares compounds with ABHD5-PLIN5 inh; inhibition, % at 4 µM; 67% of 2,200 active; in the data active = inhibition above about 23%;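 note: 0% = DMSO vehicle wells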
# HNF4 counter = HNF4 dimerization inhibitors, counter-screen for ABHD5-PLIN5 interaction inhibitor project, biochemical, split-luciferase complementation, luminescence; shares compounds with ABHD5-PLIN5 inh; inhibition, % at 4 µM; 77% of 2,200 active; AID 651674, 2012;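 active = mean inhibition across replicate wells exceeding the computed hit threshold, cut at about 13% in these data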;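 note: light from luciferase halves that rejoin when HNF4 fusion proteins dimerize; 0% = DMSO only wells and the 100% control is not given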
# An asterisk follows results filed as active; · = not tested or not shown.
SMILES,PRMT1 inh,ALR inh,LANA-H2B inh,rCAG binder,Rtt109 HAT inh,ABHD5-PLIN5 inh,ABHD5-PLIN5 conf,HNF4 counter
Nc1c(C(=O)NCc2ccco2)c2nc3ccccc3nc2n1Cc1ccccc1,1.3,2.0,5.0,20.1,-67.9,24.6*,34.8*,36.3*
NS(=O)(=O)c1ccc(N=Cc2c(O)n(-c3ccccc3)c(=O)[nH]c2=O)cc1,3.0,-1.8,1.2,4.8,3.4,21.4,·,·
CCC1(Cc2ccccc2)C(=O)NC(=S)N(C)C1=O (stereo not drawn),6.7,·,·,3.1,-2.0,-5.5,·,·
O=C(O)c1ccc(-n2c(O)c(/C=C3\C=Nc4ccccc43)c(=O)[nH]c2=O)cc1,2.3,97.8*,-1.9,-0.9,16.0,28.5*,31.5*,53.8*
CCN(CC)c1ccc(/C=C/[N+](=O)[O-])cc1,-18.6,98.5*,-1.7,-7.8,22.6,53.5*,96.3*,95.7*
Clc1ccc(N2CCN(Cc3ccccc3Cl)CC2)cc1,0.4,15.7,-9.1,-1.4,-1.6,0.7,·,·
Cc1ccccc1C(=O)N1Cc2cnnn2-c2ccccc2C1C#N (stereo not drawn),-0.7,·,·,3.5,1.7,9.0,·,·
COc1cccc(-n2c(CN3CCN(C)CC3)nc3ccc([N+](=O)[O-])cc3c2=O)c1,3.2,-5.5,2.2,3.9,6.8,-1.5,·,·
CCOC(=O)C1C(OC(=O)c2ccccc2)CC2CCC1N2C (stereo not drawn),-3.1,·,·,-2.4,-2.6,25.7*,34.8*,1.4
CC/C(=N\Nc1ccccc1)c1c(O)n(-c2ccccc2)c(=O)[nH]c1=O,4.1,98.9*,-2.7,2.4,-3.0,25.2*,16.4,19.4*
S=P(c1ccccc1)(c1ccccc1)c1cnc2ccccn12,-1.0,·,·,·,·,·,·,·
CCc1nnc(NS(=O)(=O)c2ccc(N=Cc3c(O)n(-c4ccc(Cl)cc4)c(=O)[nH]c3=O)cc2)s1,2.4,-3.2,1.1,10.0,0.4,30.2*,7.4,15.9*
Cn1c(O)c(/C=N/c2ncccn2)c(=O)n(C)c1=O,18.1,1.7,-6.8,-3.0,-5.8,40.0*,8.1,23.1*
COc1ccc(CNCCc2ccc3c(c2)OCO3)cc1Br,-1.4,0.6,-4.3,1.3,10.1,-5.2,·,·
Cc1c(C=C2C(=O)N(C)C(=O)N(C)C2=O)c(=O)n(-c2ccccc2)n1C,10.8,·,1.9,-5.1,0.8,36.2*,11.9,50.8*
O=C1CC(c2cccnc2)=NN1c1ccc(Cl)cc1Cl,5.1,23.5,1.3,15.1,0.5,23.5*,0.0,-0.1
O=C1NCN(c2ccccc2)C12CCN(C(c1ccccc1OC(F)(F)F)c1nnnn1-c1ccc3c(c1)OCCO3)CC2 (stereo not drawn),-1.1,·,·,6.5,·,4.3,·,·
CCCCn1c(O)c(C=NCc2ccc3c(c2)OCO3)c(=O)[nH]c1=O,2.8,-8.8,-4.4,-8.3,-2.1,-1.6,·,·
